Reference: PubChem BioAssay (NCI)
This is part of a sample that, as a whole, favours compounds with a hit. Of some 83,000 tested, about 20% had one in any assay.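 In brief: 96-well plates, 48 h treatment, single concentration, percent growth endpoint.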 A number with no mark means an inactive call. Active and inactive are the calls of the source. Rule for the calls: active = growth percent below 10; inactive = the rest.

Each compound was assayed on HS 578T breast (assay: NCI-60 one-dose screen, 48 h (100 = growth as untreated, 0 = no growth, -100 = all killed)). Settings: 10 µM unless noted.

| Compound | growth |
| --- | --- |
| Cc1ccc(S(=O)(=O)c2nc(S(=O)(=O)c3ccc(C)cc3)c(N3CCC(O)CC3)s2)cc1 | 59.3% |
| Cc1sc2c(c1C)C(c1ccc(Cl)cc1)=N[C@@H](CC(=O)NCCCCCNC(=O)COc1ccc(C3CCC(=O)NC3=O)cc1)c1nnc(C)n1-2 (stereo partly specified) | 25% |
| COc1ccc2c(c1)C(=N/N=C(\C)c1ccc(OC)c(S(N)(=O)=O)c1)C(=O)N2 | 70.3% |
| COc1cc2oc(-c3cccc(C(=O)Nc4ccc(Cl)cc4)c3)cc(=O)c2c(OCCNC(=O)[C@H](CCC(=O)OC(C)(C)C)NC(=O)OC(C)(C)C)c1OC | 92.6% |
| COc1ccc(-c2nc3cc(C)ccc3n2CC(=O)N=Nc2c(O)[nH]c3ccc(Cl)cc23)cc1 | -2.87% (active) |
| C=CC[N+](C)(C)CCn1c2ccccc2c2nc3cc(C)c(C)cc3nc21 | 56.2% |
| O=C(c1ccc(OCCN2CCOCC2)cc1)C1[C@H](c2ccc(Cl)cc2)[C@@H](c2ccccc2)NC12C(=O)Nc1ccc(Br)cc12 (stereo partly specified) | 57.2% |
| Cc1ccccc1[C@H]1C(C(=O)c2ccc(Cl)cc2)C2(N[C@@H]1c1ccccc1)C(=O)Nc1ccc(Cl)cc12 (stereo partly specified) | 6.9% (active) |
| COc1cc(C2CC(c3cc(OC)c(OC)c(OC)c3)=NN2C(C)=O)ccc1OCc1ccccc1 (stereo unspecified) | 41% |
| Cc1cccc(NC(=O)[C@]23CCC(C)(C)CC2C2=CCC4[C@@]5(C)C[C@@H](O)[C@H](O)[C@@](C)(CO)C5CC[C@@]4(C)[C@]2(C)CC3)c1 (stereo partly specified) | 31% |
| CC12CC[C@@H]3[C@]4(C)COC(c5cn[nH]c5-c5ccc(Cl)cc5)O[C@@H]4CC[C@@]3(C)[C@@H]1CC(C1=CCOC1=O)O2 (stereo partly specified) | 51% |
| S=c1c2ccccc2nc2n1CCc1c-2[nH]c2ccccc12 | 8.23% (active) |
| CCCCSc1nc(NCCc2c[nH]c3ccccc23)c(C#N)c(-c2ccccc2)n1 | 39.6% |
| CC(C)c1sc(NC(=O)c2cc(NC(=O)c3cc(NC(=O)c4cscn4)cn3C)cn2C)nc1C(=O)NCCCN(C)C | 23.3% |
| CC(=O)Nc1ccc(-n2cnc3ccc(-c4ccc(O)cc4)cc32)cc1 | 8.57% (active) |
| Cc1ccc(NCC(=O)Cn2cc(COc3ccc(C=Nc4cnc5ccccc5c4)cc3)nn2)cc1 | 106% |

| Compound | growth |
| --- | --- |
| Cc1ccc([C@H]2C(C(=O)c3ccc(Cl)cc3)C3(N[C@@H]2c2ccccc2)C(=O)Nc2ccc(Br)cc23)cc1 (stereo partly specified) | 83.2% |
| Cn1cc(-c2nnc(N)nc2-c2c[nH]c3ccc(Br)cc23)c2cc(Br)cnc21 | 59.2% |
| O=C(c1ccccc1)c1ccc2nc(-c3ccc(F)cc3)[nH]c2c1 | 65.1% |
| COc1ccc(-c2nc(SCC(C)C)nc(NCCc3c[nH]c4ccccc34)c2C#N)cc1 | 43.2% |
| S=C(Nc1ccccc1)Nc1ccc(OCc2nc3ccccc3[nH]2)cc1 | 50.6% |
| O=C(/C=C/Nc1ccc(Cl)cc1)c1ccc2c(c1)Nc1ccccc1S2 | 8.24% (active) |
| COc1ccc(C(=O)/C=C/c2ccc(OCc3ccc(F)cc3)c(OC)c2)cc1OC | 84.7% |
| COc1c(F)ccc(C(=O)Nc2ccc3nc(NC(=O)C4CCCN(S(=O)(=O)c5cccc(C(F)(F)F)c5)C4)sc3c2)c1F (stereo unspecified) | 61.1% |
| Cn1cc(-c2cc(N)n3nc(-c4c[nH]c5ccccc45)cc3n2)c2cccnc21 | 82.7% |
| Cc1ccc(C(=O)CSc2nc3ccc(C)cc3c(=O)n2-c2ccc(F)cc2)cc1 | -8.71% (active) |
| Cc1nc(Nc2ccccn2)sc1C(=O)CC(SCC(=O)Nc1ccc(Cl)cc1)c1ccccc1F (stereo unspecified) | 4.29% (active) |
| O=c1onc(-c2cc3ccccc3nc2Cl)n1-c1cccc2ccccc12 | 30% |
| CC(=O)OC[C@@]1(C)C2CC[C@]3(C)C(CC=C4C5CC(C)(C)CC[C@]5(C(=O)Nc5ccc(Br)cc5)CC[C@]43C)[C@@]2(C)C[C@@H](OC(C)=O)[C@@H]1OC(C)=O (stereo partly specified) | 80.5% |
| Cc1cc(C)cc(NC(=O)Cn2cc(COn3nnc4ccccc43)nn2)c1 | 102% |
| Cn1cc(-c2cc3nc(-c4cn(C)c5ncc(Br)cc45)cc(N)n3n2)c2ccccc21 | -19.7% (active) |

The compounds below were run on NCI/ADR-RES ovarian in the same assay as above. Settings: 10 µM unless noted.

| Compound | growth |
| --- | --- |
| Cc1ccc(S(=O)(=O)c2nc(S(=O)(=O)c3ccc(C)cc3)c(N3CCC(O)CC3)s2)cc1 | 74.5% |
| C=CC[N+](C)(C)CCn1c2ccccc2c2nc3cc(C)c(C)cc3nc21 | 108% |
| N#Cc1c(-c2ccc(Br)cc2)nc2n[nH]c(-c3ccc(Br)cc3)c2c1-c1ccc(F)cc1 | 97.2% |
| Cc1ccccc1[C@H]1C(C(=O)c2ccc(Cl)cc2)C2(N[C@@H]1c1ccccc1)C(=O)Nc1ccc(Cl)cc12 (stereo partly specified) | -65.7% (active) |
| S=c1c2ccccc2nc2n1CCc1c-2[nH]c2ccccc12 | 49.6% |
| CCCCSc1nc(NCCc2c[nH]c3ccccc23)c(C#N)c(-c2ccccc2)n1 | 22.9% |
| Cc1ccc(NCC(=O)Cn2cc(COc3ccc(C=Nc4cnc5ccccc5c4)cc3)nn2)cc1 | 113% |
| O=C(c1ccccc1)c1ccc2nc(-c3ccc(F)cc3)[nH]c2c1 | 58.3% |
| S=C(Nc1ccccc1)Nc1ccc(OCc2nc3ccccc3[nH]2)cc1 | 43% |
| O=C(/C=C/Nc1ccc(Cl)cc1)c1ccc2c(c1)Nc1ccccc1S2 | 25.7% |
| Cc1ccc(C(=O)CSc2nc3ccc(C)cc3c(=O)n2-c2ccc(F)cc2)cc1 | 40.6% |
| O=C(NNc1ccccc1)n1c(=O)c2ccccc2c(=O)n1-c1ccccc1 | 98.3% |
| O=c1onc(-c2cc3ccccc3nc2Cl)n1-c1cccc2ccccc12 | 15.2% |
| N#Cc1c(-c2cccc(Cl)c2Cl)cc(-c2c[nH]c3ccccc23)[nH]c1=O | 76.5% |
| CC(=O)OC[C@@]1(C)C2CC[C@]3(C)C(CC=C4C5CC(C)(C)CC[C@]5(C(=O)Nc5ccc(Br)cc5)CC[C@]43C)[C@@]2(C)C[C@@H](OC(C)=O)[C@@H]1OC(C)=O (stereo partly specified) | 42.5% |
| Cc1cc(C)cc(NC(=O)Cn2cc(COn3nnc4ccccc43)nn2)c1 | 102% |
| CC(=O)Nc1cccc(Nc2nc(NCc3ccccc3)c3ccccc3n2)c1 | -65% (active) |
| Clc1cccc(Cl)c1/C=C/c1cc(/C=C/c2ccc(Br)cc2)c2ccccc2n1 | 95.5% |
| Cn1cc(-c2cc3nc(-c4cn(C)c5ncc(Br)cc45)cc(N)n3n2)c2ccccc21 | -23.5% (active) |
| N#Cc1c(-c2ccccc2Cl)cc(-c2c[nH]c3ccccc23)[nH]c1=O | 82.3% |
